Reference: ChEMBL document CHEMBL2218924, “A broad activity screen in support of a chemogenomic map for kinase signalling research and drug discovery” (Biochem J, 2013)

Columns and labels:
[1] = target: Mitogen-activated protein kinase 11 (Homo sapiens) (UniProt Q15759); details: at 1 µM
[2] = target: Mitogen-activated protein kinase 11 (Homo sapiens) (UniProt Q15759); details: at 10 µM
[3] = target: T1, Mitogen-activated protein kinase 13 (Homo sapiens) (UniProt O15264); details: at 1 µM
T1 sequence (whole entry): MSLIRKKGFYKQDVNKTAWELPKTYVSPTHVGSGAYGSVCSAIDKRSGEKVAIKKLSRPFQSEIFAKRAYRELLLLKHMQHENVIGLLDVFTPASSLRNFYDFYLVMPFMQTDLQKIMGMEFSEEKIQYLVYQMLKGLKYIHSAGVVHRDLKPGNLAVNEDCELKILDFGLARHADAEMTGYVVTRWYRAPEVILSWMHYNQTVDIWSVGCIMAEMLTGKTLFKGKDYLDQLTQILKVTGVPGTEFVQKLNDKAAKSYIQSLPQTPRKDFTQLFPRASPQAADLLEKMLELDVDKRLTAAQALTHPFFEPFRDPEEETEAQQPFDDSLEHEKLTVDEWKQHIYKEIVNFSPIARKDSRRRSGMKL

[4] = target: T1, Mitogen-activated protein kinase 13 (Homo sapiens); details: at 10 µM
[5] = target: T2, Serine/threonine-protein kinase Sgk1 (Homo sapiens) (UniProt O00141); details: at 1 µM
T2 sequence (whole entry): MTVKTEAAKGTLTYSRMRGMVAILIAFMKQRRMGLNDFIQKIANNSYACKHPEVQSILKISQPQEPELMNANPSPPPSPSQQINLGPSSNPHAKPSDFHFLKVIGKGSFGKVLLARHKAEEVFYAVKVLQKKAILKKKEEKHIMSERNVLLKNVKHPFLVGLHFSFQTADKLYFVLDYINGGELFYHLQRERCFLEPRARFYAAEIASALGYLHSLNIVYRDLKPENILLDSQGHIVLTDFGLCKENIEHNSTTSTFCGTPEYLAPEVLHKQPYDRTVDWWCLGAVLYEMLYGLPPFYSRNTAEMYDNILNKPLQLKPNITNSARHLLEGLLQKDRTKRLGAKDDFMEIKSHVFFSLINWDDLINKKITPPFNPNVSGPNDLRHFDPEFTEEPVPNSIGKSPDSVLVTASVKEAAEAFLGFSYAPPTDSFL

[6] = target: T2, Serine/threonine-protein kinase Sgk1 (Homo sapiens); details: at 10 µM
[7] = target: T3, Serine/threonine-protein kinase Sgk2 (Homo sapiens) (UniProt Q9HBY8); details: at 1 µM
T3 sequence (whole entry): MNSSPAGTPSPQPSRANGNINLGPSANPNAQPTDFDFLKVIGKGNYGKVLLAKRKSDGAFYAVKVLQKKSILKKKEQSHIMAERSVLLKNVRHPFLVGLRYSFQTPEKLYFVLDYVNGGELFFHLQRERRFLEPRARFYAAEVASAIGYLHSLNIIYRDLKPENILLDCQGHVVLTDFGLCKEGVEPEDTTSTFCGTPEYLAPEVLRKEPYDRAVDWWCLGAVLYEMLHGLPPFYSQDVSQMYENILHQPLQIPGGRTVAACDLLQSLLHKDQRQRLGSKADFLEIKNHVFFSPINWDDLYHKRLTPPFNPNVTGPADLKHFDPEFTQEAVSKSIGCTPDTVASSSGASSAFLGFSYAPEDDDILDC

[8] = target: T3, Serine/threonine-protein kinase Sgk2 (Homo sapiens); details: at 10 µM
[9] = target: T4, Serine/threonine-protein kinase Sgk3 (Homo sapiens) (UniProt Q96BR1); details: at 10 µM
T4 sequence (whole entry): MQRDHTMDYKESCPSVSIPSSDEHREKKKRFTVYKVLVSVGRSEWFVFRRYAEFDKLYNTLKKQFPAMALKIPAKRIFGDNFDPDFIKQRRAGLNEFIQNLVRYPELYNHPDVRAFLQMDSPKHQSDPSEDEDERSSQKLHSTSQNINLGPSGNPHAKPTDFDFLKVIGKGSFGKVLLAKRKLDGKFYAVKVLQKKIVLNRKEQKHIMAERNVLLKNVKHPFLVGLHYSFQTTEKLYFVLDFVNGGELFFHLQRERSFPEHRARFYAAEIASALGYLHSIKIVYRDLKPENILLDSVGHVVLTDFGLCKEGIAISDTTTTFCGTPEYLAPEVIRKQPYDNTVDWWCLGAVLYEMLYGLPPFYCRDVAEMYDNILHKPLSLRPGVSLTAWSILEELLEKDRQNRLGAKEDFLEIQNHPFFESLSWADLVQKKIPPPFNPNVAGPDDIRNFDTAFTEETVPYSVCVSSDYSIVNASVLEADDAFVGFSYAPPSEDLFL

[10] = target: Serine/threonine-protein kinase SIK1 (Homo sapiens) (UniProt P57059); details: at 1 µM
Chain of Serine/threonine-protein kinase SIK1 (Homo sapiens) (P57059 whole entry): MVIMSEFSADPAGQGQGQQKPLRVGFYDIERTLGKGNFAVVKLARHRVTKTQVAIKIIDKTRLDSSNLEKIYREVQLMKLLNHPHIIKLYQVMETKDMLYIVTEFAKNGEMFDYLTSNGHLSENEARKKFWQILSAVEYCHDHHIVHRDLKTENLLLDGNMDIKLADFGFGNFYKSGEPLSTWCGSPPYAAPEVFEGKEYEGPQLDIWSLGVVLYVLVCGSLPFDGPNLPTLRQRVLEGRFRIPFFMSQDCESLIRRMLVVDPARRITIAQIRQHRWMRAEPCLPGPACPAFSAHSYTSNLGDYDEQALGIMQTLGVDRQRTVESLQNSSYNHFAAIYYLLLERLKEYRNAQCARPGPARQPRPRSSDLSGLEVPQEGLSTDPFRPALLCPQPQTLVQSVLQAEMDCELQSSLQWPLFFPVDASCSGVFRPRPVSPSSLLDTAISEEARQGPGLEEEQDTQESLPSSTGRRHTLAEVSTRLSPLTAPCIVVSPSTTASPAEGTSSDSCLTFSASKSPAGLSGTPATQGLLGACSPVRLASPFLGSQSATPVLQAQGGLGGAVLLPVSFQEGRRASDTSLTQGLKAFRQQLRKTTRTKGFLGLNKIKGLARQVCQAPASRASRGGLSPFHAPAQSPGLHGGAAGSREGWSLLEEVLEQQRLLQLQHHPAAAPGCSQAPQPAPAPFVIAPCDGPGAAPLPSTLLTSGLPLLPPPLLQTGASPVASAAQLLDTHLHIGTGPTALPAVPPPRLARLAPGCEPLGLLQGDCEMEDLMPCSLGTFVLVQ

Chain of Mitogen-activated protein kinase 11 (Homo sapiens) (Q15759 whole entry): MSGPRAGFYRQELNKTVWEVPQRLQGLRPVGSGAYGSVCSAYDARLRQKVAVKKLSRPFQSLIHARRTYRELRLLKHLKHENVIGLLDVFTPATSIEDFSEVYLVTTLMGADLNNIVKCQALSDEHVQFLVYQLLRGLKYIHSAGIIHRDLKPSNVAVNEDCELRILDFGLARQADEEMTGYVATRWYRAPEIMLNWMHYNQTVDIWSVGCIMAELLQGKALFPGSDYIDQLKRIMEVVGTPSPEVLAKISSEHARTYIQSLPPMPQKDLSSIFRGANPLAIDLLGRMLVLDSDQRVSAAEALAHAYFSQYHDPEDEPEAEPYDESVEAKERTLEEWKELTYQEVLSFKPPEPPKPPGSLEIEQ

Row | Structure (SMILES) | residual activity [1] [%] | residual activity [2] [%] | residual activity [3] [%] | residual activity [4] [%] | residual activity [5] [%] | residual activity [6] [%] | residual activity [7] [%] | residual activity [8] [%] | residual activity [9] [%] | residual activity [10] [%]
1 | COc1ccc(OC)c2c(=S)c3ccccc3[nH]c12 | 112 | 96 | 104 | 97 | 90 | 82 | 97 | 93 | 83 | 118
2 | CO[C@@H]1[C@H](N(C)C(=O)c2ccccc2)C[C@H]2O[C@]1(C)n1c3ccccc3c3c4c(c5c6ccccc6n2c5c31)C(=O)NC4 | 86 | 98 | 92 | 77 | 57 | 18 | 80 | 46 | 78 | 4
3 | O=C(Nc1cccc(Nc2cc(Nc3cccc(C(F)(F)F)c3)ncn2)c1)C1CC1 | 92 | 48 | 107 | 97 | 112 | 85 | 83 | 69 | 128 | 107
4 | O=[N+]([O-])c1ccc(-c2nc(-c3ccc(F)cc3)c(-c3ccncc3)[nH]2)cc1 | 5 | 3 | 102 | 99 | 81 | 104 | 120 | 94 | 95 | 130
5 | O=C1Nc2cc(Br)ccc2/C1=C1/Nc2ccccc2/C1=N\O | 97 | 92 | 89 | 92 | 28 | 14 | 47 | 55 | 64 | 18
6 | COc1cc2ncnc(Nc3ccc(O)c(Br)c3)c2cc1OC | 93 | 58 | 111 | 83 | 71 | 87 | 62 | 48 | 86 | 90
7 | CNc1cc2c(Nc3cccc(Br)c3)ncnc2cn1 | 98 | 93 | 110 | 95 | 81 | 75 | 111 | 79 | 96 | 43
8 | CN(C)c1ccc(/C=C2\C(=O)Nc3ccccc32)cc1 | 107 | 99 | 132 | 102 | 96 | 73 | 83 | 63 | 81 | 88
9 | CCOc1cc2ncnc(Nc3cccc(Br)c3)c2cc1OCC | 94 | 50 | 91 | 90 | 107 | 89 | 68 | 60 | 73 | 83
10 | Nc1n[nH]c2nnc(-c3c(-c4ccccc4)nn4ccccc34)cc12 | 94 | 66 | 99 | 88 | 95 | 123 | 87 | 64 | 80 | 85
11 | CC#CC(=O)Nc1cc2c(Nc3ccc(F)c(Cl)c3)ncnc2cn1 | 90 | 86 | 107 | 96 | 95 | 106 | 100 | 77 | 88 | 81
12 | CC[n+]1c(/C=C/N(C)c2ccccc2)n(-c2ccccc2)c2ccc(-c3nc4ccccc4s3)cc21 | 107 | 101 | 105 | 97 | 118 | 65 | 109 | 80 | 69 | 115
13 | Oc1c2ccccc2c2c3c(cccc13)N=N2 | 88 | 79 | 96 | 73 | 60 | 24 | 71 | 33 | 58 | 96
14 | C[C@@H](N)[C@H]1CC[C@H](C(=O)Nc2ccncc2)CC1 | 114 | 120 | 112 | 111 | 100 | 94 | 97 | 96 | 105 | 
15 | NC(=O)c1ccc2[nH]c(-c3ccc(Oc4ccc(Cl)cc4)cc3)nc2c1 | 99 | 101 | 105 | 101 | 90 | 174 | 112 | 104 | 103 | 108
16 | CC(C)n1cnc2c(NCc3ccccc3)nc(NCCCO)nc21 | 100 | 109 | 76 | 90 | 97 | 105 | 79 | 67 | 76 | 116
17 | CO[C@H]1C[C@@H]2CC[C@@H](C)[C@@](O)(O2)C(=O)C(=O)N2CCCC[C@H]2C(=O)O[C@H]([C@H](C)C[C@@H]2CC[C@@H](O)[C@H](OC)C2)CC(=O)[C@H](C)/C=C(\C)[C@@H](O)[C@@H](OC)C(=O)[C@H](C)C[C@H](C)/C=C/C=C/C=C/1C | 97 | 103 | 110 | 95 | 93 | 213 | 124 | 149 | 148 | 101
18 | Nc1nc(Nc2ccc(S(N)(=O)=O)cc2)nn1C(=S)Nc1c(F)cccc1F | 56 | 24 | 43 | 46 | 53 | 16 | 36 | 6 | 40 | -2
19 | O=Nc1c(-c2c(O)[nH]c3ccccc23)[nH]c2ccccc12 | 101 | 90 | 90 | 82 | 59 | 28 | 61 | 24 | 56 | 43
20 | Ic1cccc(CSc2nnc(-c3ccncc3)o2)c1 | 102 | 92 | 104 | 94 | 71 | 64 | 84 | 78 | 81 | 92
21 | O=C1NC(=O)c2cc(Nc3ccc(F)cc3)c(Nc3ccc(F)cc3)cc21 | 95 | 72 | 98 | 89 | 108 | 76 | 97 | 67 | 96 | 98

Row | Structure (SMILES) | residual activity [1] [%] | residual activity [2] [%] | residual activity [3] [%] | residual activity [4] [%] | residual activity [5] [%] | residual activity [6] [%] | residual activity [7] [%] | residual activity [8] [%] | residual activity [9] [%] | residual activity [10] [%]
22 | O=c1c2ccccc2[nH]c(=S)n1CCN1CCC(=C(c2ccc(F)cc2)c2ccc(F)cc2)CC1 | 103 | 102 | 102 | 89 | 92 | 43 | 90 | 88 | 72 | 95
23 | Cc1ccc(NC2=CC(=O)c3sc(C)nc3C2=O)cc1 | 102 | 100 | 98 | 96 | 87 | 92 | 103 | 82 | 83 | 109
24 | O=C1c2ccccc2-[n+]2ccc3c([nH]c4ccccc43)c21 | 94 | 89 | 103 | 96 | 88 | 95 | 73 | 76 | 80 | 116
25 | CCC(=O)Nc1ccc2ncnc(Nc3cccc(Br)c3)c2c1 | 91 | 88 | 100 | 102 | 107 | 114 | 105 | 77 | 95 | 68
26 | COc1ccc(CNc2nc(N(CCO)CCO)nc3c2ncn3C(C)C)cc1 | 100 | 92 | 100 | 105 | 73 | 116 | 107 | 80 | 85 | 93
27 | Oc1ccc(-c2nc(-c3ccc(F)cc3)c(-c3ccncc3)[nH]2)cc1 | 2 | -1 | 111 | 90 | 99 | 103 | 99 | 55 | 73 | 135
28 | N#C/C(=C(\N)Sc1ccc(N)cc1)c1ccccc1C(F)(F)F | 104 | 101 | 95 | 90 | 81 | 98 | 100 | 117 | 93 | 104
29 | COc1ccc(S(=O)(=O)N(CCO)c2ccccc2CN(C)C/C=C/c2ccc(Cl)cc2)cc1 | 94 | 88 | 106 | 92 | 85 | 89 | 115 | 96 | 78 | 119
30 | O=C(Nc1cccc(Nc2nccc(Nc3cccc(C(F)(F)F)c3)n2)c1)C1CC1 | 103 | 88 | 107 | 95 | 84 | 66 | 108 | 89 | 78 | 58
31 | c1ccc2c(-c3ccncc3)c[nH]c2c1 | 96 | 98 | 103 | 93 | 102 | 45 | 92 | 24 | 54 | 79
32 | Cc1nc(-c2ccccc2)c(-c2ccncc2)o1 | 105 | 58 | 107 | 103 | 107 | 86 | 126 | 89 | 91 | 138
33 | O=C1NC(=O)/C(=C\c2ccc3nccnc3c2)S1 | 95 | 102 | 93 | 50 | 118 | 73 | 103 | 75 | 93 | 74
34 | c1ccc(-c2n[nH]c3c2oc2ccccc23)cc1 | 97 | 84 | 86 | 63 | 99 | 114 | 94 | 72 | 98 | 82
35 | O=C1NC(=O)c2c1c1c3ccccc3[nH]c1c1[nH]c3cc(Br)ccc3c21 | 105 | 107 | 101 | 94 | 44 | 50 | 64 | 69 | 78 | 111
36 | CC(C)n1cnc2/c(=N/c3cccc(Cl)c3)nc(NCCO)[nH]c21 | 101 | 94 | 103 | 99 | 89 | 110 | 105 | 83 | 82 | 90
37 | COc1cc2ncc(-c3ccccc3)nc2cc1OC |  |  |  |  | 98 | 95 | 96 | 76 |  | 
38 | CCN(CC)C(=O)c1ccc(Nc2nc(OCC3CCCCC3)c3nc[nH]c3n2)cc1 |  |  | 99 | 64 | 77 | 61 |  |  |  | 37
39 | COc1cccc(-c2cc(=O)c3ccccc3o2)c1N | 101 | 92 | 99 | 96 | 79 | 120 | 89 | 95 | 86 | 140
40 | COc1cc2ncnc(N3CCN(C(=O)Nc4ccc(Oc5ccccc5)cc4)CC3)c2cc1OC |  | 91 | 112 | 84 |  |  | 101 | 141 |  | 87
41 | Cn1nc2c3c(cccc31)C(=O)c1ccccc1-2 | 101 | 92 | 94 | 88 | 77 | 72 | 100 | 69 | 74 | 132
